Several values for one entry are separate records, joined by “and”; a condition that tells them apart may be missing. Equal values may be shown once. About 2,000 (36%) of roughly 5,500 compounds were called active. Another 18% or so got no clear call; they are omitted. No stated cut-off is given here; in the data, active means normalized growth mostly below about 0.91 (no sharp cut-off); inconclusive means no clear call, values can overlap the other calls; inactive means mostly above about 0.92. The list shows a part of the results.
Assay: chemical genetic growth profiling, strain panel (AID 1159580);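 further: tested at 20 µM; growth read once vehicle control cultures reached saturation at 30 °C; 1 = growth at the plate median or of vehicle wells; lower values mean less growth of the strain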
Settings: S. cerevisiae deletion strains, growth OD

Measured: normalized growth

COc1ccccc1OCC(O)COC(N)=O (stereo not drawn)
inactive: locus YAL013W, strain DEP1, active compounds read low 0.997 | locus YAL021C, strain ccr4, active compounds read low 0.991 | locus YAL026C, strain drs2, active compounds read low 0.99 | locus YAL030W, strain snc1, active compounds read low 0.996 | locus YBL061C, strain skt5, active compounds read low 0.989 | locus YBR009C, strain hhf1, active compounds read low 0.97 | locus YBR021W, strain FUR4, active compounds read low 1.02 | locus YBR023C, strain chs3, active compounds read low 0.966 | locus YBR171W, strain sec66, active compounds read low 0.981 | locus YBR229C, strain ROT2, active compounds read low 1 | locus YBR231C, strain swc5, active compounds read low 0.992 | locus YBR279W, strain paf1, active compounds read low 0.976 | locus YCL011C, strain gbp2, active compounds read low 0.979 | locus YCL016C, strain dcc1, active compounds read low 0.962 | locus YCL029C, strain bik1, active compounds read low 0.997 | locus YCL061C, strain MRC1, active compounds read low 0.973 | locus YCL069W, strain vba3, active compounds read low 0.996 | locus YCR088W, strain abp1, active compounds read low 0.985 | locus YDL005C, strain med2, active compounds read low 0.987 | locus YDL035C, strain GPR1, active compounds read low 1 | locus YDL040C, strain nat1, active compounds read low 0.992 | locus YDL074C, strain BRE1, active compounds read low 0.995 | locus YDL101C, strain DUN1, active compounds read low 0.997 | locus YDL134C, strain PPH21, active compounds read low 1.01 | locus YDL185W, strain tfp1, active compounds read low 0.957 | locus YDL192W, strain arf1, active compounds read low 0.977 | locus YDR001C, strain nth1, active compounds read low 0.991 | locus YDR069C, strain doa4, active compounds read low 0.996 | locus YDR101C, strain arx1, active compounds read low 1.04 | locus YDR137W, strain rgp1, active compounds read low 0.965 | locus YDR159W, strain sac3, active compounds read low 1.01 | locus YDR162C, strain NBP2, active compounds read low 1 | locus YDR195W, strain ref2 1.01 | locus YDR297W, strain sur2, active compounds read low 0.996 | locus YDR318W, strain mcm21, active compounds read low 0.993 | locus YDR334W, strain swr1, active compounds read low 0.978 | locus YDR335W, strain msn5, active compounds read low 0.993 | locus YDR388W, active compounds read low 1 | locus YDR392W, strain spt3, active compounds read low 0.918 | locus YDR502C, strain sam2, active compounds read low 0.997 | locus YEL003W, strain gim4, active compounds read low 1 | locus YEL037C, strain rad23, active compounds read low 0.985 | locus YEL061C, strain CIN8 (second series), active compounds read low 0.984 | locus YEL061C, strain CIN8, active compounds read low 0.98 | locus YER015W, strain faa2, active compounds read low 0.974 | locus YER016W, strain bim1, active compounds read low 1.02 | locus YER110C, active compounds read low 0.983 | locus YER111C, strain swi4, active compounds read low 0.981 | locus YER155C, strain BEM2 (second series), active compounds read low 1 | locus YER155C, strain BEM2, active compounds read low 0.993 | locus YER167W, strain BCK2, active compounds read low 0.99 | locus YFR010W, strain ubp6, active compounds read low 0.987 | locus YGL078C, strain dbp3, active compounds read low 0.984 | locus YGL086W, strain mad1, active compounds read low 1.02 | locus YGL167C, strain pmr1, active compounds read low 0.983 | locus YGL173C, strain kem1, active compounds read low 0.992 | locus YGL227W, strain vid30, active compounds read low 0.988 | locus YGL240W, strain doc1, active compounds read low 1.02 | locus YGL248W, strain PDE1, active compounds read low 0.999 | locus YGL253W, strain hxk2, active compounds read low 0.985 | locus YGR078C, strain PAC10, active compounds read low 1 | locus YGR135W, strain pre9, active compounds read low 0.961 | locus YGR229C, strain SMI1, active compounds read low 1 | locus YGR252W, strain gcn5, active compounds read low 0.988 | locus YHR013C, strain ard1, active compounds read low 0.952 | locus YHR027C, strain rpn1, active compounds read low 1 | locus YHR030C, strain SLT2, active compounds read low 0.996 and 1.06 | locus YHR079C, strain IRE1 (second series), active compounds read low 0.991 | locus YHR079C, strain IRE1, active compounds read low 1.05 | locus YHR094C, strain hxt1, active compounds read low 1 | locus YHR129C, strain ARP1, active compounds read low 1 | locus YHR142W, strain chs7, active compounds read low 0.965 | locus YHR200W, strain rpn10, active compounds read low 0.985 | locus YIL066C, strain RNR3, active compounds read low 1 | locus YIL073C, strain SPO22, active compounds read low 0.94 | locus YIL125W, strain kgd1, active compounds read low 0.999 | locus YIR030C, strain dcg1, active compounds read low 0.985 | locus YJL092W, strain hpr5, active compounds read low 0.984 | locus YJL095W, strain BCK1 (second series), active compounds read low 0.991 | locus YJL095W, strain BCK1, active compounds read low 0.991 and 1.03 | locus YJL115W, strain asf1, active compounds read low 0.975 | locus YJL129C, strain trk1, active compounds read low 0.972 | locus YJL134W, strain LCB3, active compounds read low 0.99 | locus YJL154C, strain vps35, active compounds read low 0.992 | locus YJL164C, strain tpk1, active compounds read low 0.97 | locus YJL166W, strain qcr8, active compounds read low 0.96 | locus YJL168C, strain set2, active compounds read low 1 | locus YJL187C, strain SWE1 (second series), active compounds read low 1 | locus YJL187C, strain SWE1, active compounds read low 0.99 | locus YJR043C, strain POL32, active compounds read low 1.02 | locus YJR066W, strain TOR1, active compounds read low 0.984 | locus YKL009W, strain mrt4, active compounds read low 0.973 | locus YKL068W, active compounds read low 0.989 | locus YKL085W, strain MDH1 (second series), active compounds read low 0.982 | locus YKL085W, strain MDH1, active compounds read low 0.982 | locus YKL160W, strain elf1, active compounds read low 0.965 | locus YKL190W, strain CNB1, active compounds read low 0.976 | locus YKR001C, strain vps1, active compounds read low 1 | locus YKR026C, strain gcn3, active compounds read low 0.992 | locus YKR091W, strain srl3, active compounds read low 0.981 | locus YLL001W, strain dnm1, active compounds read low 0.968 | locus YLL026W, active compounds read low 0.995 | locus YLL041C, strain sdh2, active compounds read low 0.998 | locus YLR027C, strain aat2, active compounds read low 0.997 | locus YLR039C, strain RIC1, active compounds read low 0.941 | locus YLR058C, strain SHM2, active compounds read low 0.999 | locus YLR102C, strain apc9, active compounds read low 0.991 | locus YLR113W, strain HOG1, active compounds read low 1.02 | locus YLR221C, strain rsa3, active compounds read low 0.965 | locus YLR258W, strain gsy2, active compounds read low 0.974 | locus YLR262C, strain YPT6 (second series), active compounds read low 0.966 | locus YLR262C, strain YPT6, active compounds read low 0.985 | locus YLR268W, strain sec22, active compounds read low 0.99 | locus YLR320W, strain mms22, active compounds read low 0.964 | locus YLR330W, strain CHS5, active compounds read low 0.991 | locus YLR342W, strain FKS1 (second series), active compounds read low 1.01 | locus YLR342W, strain FKS1, active compounds read low 0.981 | locus YLR357W, strain rsc2, active compounds read low 0.963 | locus YLR370C, strain arc18, active compounds read low 0.987 | locus YLR371W, strain rom2, active compounds read low 1 | locus YLR384C, strain iki3, active compounds read low 0.979 | locus YLR418C, strain cdc73, active compounds read low 0.988 | locus YML016C, strain PPZ1, active compounds read low 1 | locus YML032C, strain rad52, active compounds read low 1 | locus YML120C, strain ndi1, active compounds read low 0.958 | locus YML124C, strain tub3, active compounds read low 0.988 | locus YMR058W, strain fet3, active compounds read low 0.991 | locus YMR078C, strain ctf18, active compounds read low 0.986 | locus YMR125W, strain sto1, active compounds read low 0.971 | locus YMR129W, active compounds read low 0.988 | locus YMR205C, strain PFK2, active compounds read low 0.964 | locus YMR223W, strain ubp8, active compounds read low 0.964 | locus YMR231W, strain pep5, active compounds read low 0.983 | locus YMR307W, strain GAS1, active compounds read low 1.02 | locus YNL067W, strain RPL9B, active compounds read low 0.986 | locus YNL071W, strain lat1, active compounds read low 0.982 | locus YNL128W, strain TEP1, active compounds read low 0.977 | locus YNL153C, strain GIM3, active compounds read low 1.01 | locus YNL183C, strain NPR1, active compounds read low 0.976 | locus YNL209W, strain ssb2, active compounds read low 0.984 | locus YNL233W, strain BNI4, active compounds read low 0.995 | locus YNL248C, strain rpa49, active compounds read low 0.985 | locus YNL250W, strain rad50, active compounds read low 0.967 | locus YNL271C, strain bni1, active compounds read low 0.977 | locus YNL298W, strain CLA4, active compounds read low 0.99 | locus YNL307C, strain MCK1, active compounds read low 0.999 | locus YNL322C, strain KRE1 (second series), active compounds read low 0.987 | locus YNL322C, strain KRE1, active compounds read low 0.997 | locus YNR049C, strain mso1, active compounds read low 0.99 | locus YNR052C, strain pop2, active compounds read low 0.992 | locus YOL006C, strain TOP1, active compounds read low 1.01 | locus YOL012C, strain htz1 0.742 | locus YOL147C, strain pex11, active compounds read low 0.987 | locus YOR001W, strain rrp6, active compounds read low 1.01 | locus YOR061W, strain CKA2, active compounds read low 1 | locus YOR069W, strain VPS5, active compounds read low 0.992 | locus YOR070C, strain gyp1, active compounds read low 0.988 | locus YOR080W, strain dia2, active compounds read low 0.987 | locus YOR083W, strain WHI5, active compounds read low 0.954 | locus YOR106W, strain vam3, active compounds read low 0.955 | locus YOR136W, strain idh2, active compounds read low 0.989 | locus YOR144C, strain elg1, active compounds read low 0.997 | locus YOR184W, strain ser1, active compounds read low 0.989 | locus YOR231W, strain MKK1, active compounds read low 1.04 | locus YOR265W, strain rbl2, active compounds read low 0.992 | locus YOR270C, strain vph1, active compounds read low 0.972 | locus YOR290C, strain snf2, active compounds read low 0.886 | locus YOR316C, strain cot1, active compounds read low 0.984 | locus YPL051W, strain arl3, active compounds read low 1.01 | locus YPL078C, strain atp4, active compounds read low 0.97 | locus YPL106C, strain sse1, active compounds read low 0.978 | locus YPL240C, strain hsp82, active compounds read low 0.996 | locus YPL256C, strain CLN2, active compounds read low 1.06 | locus YPR119W, strain clb2, active compounds read low 0.991 | locus YPR141C, strain kar3, active compounds read low 0.966 | locus YPR163C, strain tif3, active compounds read low 0.988 | locus YPR167C, strain met16, active compounds read low 0.995 | strain wtn01, active compounds read low 0.991

From PubChem BioAssay AID1159580 (chemical genetic matrix, 2015)
